39 compounds from PubChem BioAssay (NCI) can be followed below.

About 83,000 compounds went through this panel and 20% of them were active in at least one assay; those are over-represented in the sample as a whole.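 Cell lines were cultured in 96-well plates, exposed to a single compound concentration, and assessed for percent growth 48 hours later.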 A number with no mark means an inactive call. Active and inactive are the calls of the source. Rule for the calls: active = growth percent below 10; inactive = the rest.

One assay concerns IGROV1 ovarian. Nature of the assay: NCI-60 one-dose screen, 48 h (100 = growth as untreated, 0 = no growth, -100 = all killed). The following applies: 10 µM unless noted.
For `O=C(O)C(O)C(O)C(=O)O.[NH-]C1CCCCC1[NH-].[Pt+2]` (stereo not given), the growth is 106%. Turning to `Cc1ccc(Nc2c(C(N)=O)cnc3ccc(-c4csc(N)n4)cc23)cc1`, the growth was 89.3%. For the compound `Cl/C(=N\Nc1ccccc1)c1ccccc1`, the growth was 85.6%. With `COc1cc(-c2c3sc(=O)[nH]c3nc3c2c(=O)[nH]n3C(C)C)cc2c1OCO2`, the growth was 101%.

For `CC(C)(C)n1cc(-c2ccnc(NCCNS(=O)(=O)c3ccccc3)c2)c(-c2cccc(O)c2)n1`, the growth was 76%. For the compound `COC(=O)C12C3C(=O)N(c4ccc(OC)cc4)C(=O)C3C(c3cn(-c4ccccc4)nc3C)N1[C@H](c1cn(-c3ccccc3)nc1C)[C@@H]1C(=O)N(c3ccc(OC)cc3)C(=O)[C@@H]12` (stereo not given in full), the growth was 107%.

Consider `CC/C(Cc1ccccc1)=C(/c1ccc(O)cc1)c1ccc(OCCN2CCCC2)cc1`, for which the growth was 13.9%.

For `O=C(NC(Cc1ccccc1)C(=O)CCl)OCc1ccccc1` (stereo not given), the growth is 87.7%. Same read-out and setting: the value for `CCCCCC(=O)N(CCCC)CCCC` was 113%; that for `COc1cccc(/C=C2/C(=O)N(Cc3ccco3)SC2=S)c1OC` was 104%; that for `COc1ccc(-c2cc(/C=C3\C(=O)Nc4ccc(Cl)cc43)[nH]n2)cc1` was 17.7%. The same measure, in the same setting: in the case of `CCOC(=O)C(C#N)C1CCCCC1` (stereo not given) it was 101%; in that of `CC(C)[C@H]1COC(=O)N1[C@@H]1C(=O)N([C@@H](CCC(=O)N2CCN(C3CCCC3)CC2)C(=O)N[C@@H]2CCCc3ccccc32)[C@@H]1/C=C/c1cccc(Br)c1`, 32%. Same read-out and setting: the value for `Nc1ccc(N2CCOCC2)cc1` was 105%.

As to `COc1cccc(/C=C\C(=O)c2ccccc2)c1`, the growth was 2.47% (active). Consider `NS(=O)(=O)c1ccc(-n2ncc3c(=O)[nH]c(CN4CCN(c5cc6c(cc5F)c(=O)c(C(=O)O)cn6C5CC5)CC4)nc32)cc1`, for which the growth was 92.8%. Turning to `COc1cc(C2CC(=O)Nc3c2c(C)nn3-c2nc3ccccc3[nH]2)cc(OC)c1OC` (stereo not given), the growth is 85.1%. Take `CN1CCCCC1CCN1c2ccccc2Sc2ccc(Br)cc21` (stereo not given): the growth is 35.9%.

As for `CCOC(=O)CC(C)=N`, the growth was 132%. Still for that read-out and setting: in the case of `N=S(=O)(NC(=O)c1ccc(Cl)cc1Cl)c1ccc(Br)s1` (stereo not given) it was -1.49% (active); in that of `COc1ccc(CN(c2ccc(C)cc2)C2OC(=O)c3ccccc32)cc1OC` (stereo not given), 116%. Consider `c1c2c(cc3c1OCO3)Cc1cc3c(cc1Cc1cc4c(cc1C2)OCO4)OCO3`, for which the growth is 104%. The same measure, in the same setting: the value for `CCCCCCCCCCCCS(=O)CC(C)O` (stereo not given) was 120%; that for `CC1(C)CC(C(=O)OCCCCCCCCCCC[P+](c2ccccc2)(c2ccccc2)c2ccccc2)C(C)(C)N1O` (stereo not given) was -58.7% (active).

On to `COc1ccc(/C(=C/c2ccc3ccccc3c2)c2nn[nH]n2)cc1OC`, for which the growth is 48.7%. For the compound `Cc1cccc(NC(=O)c2sc3nc4c(cc3c2N)C(=O)CCC4)c1`, the growth is -4.52% (active).

`O=[N+]([O-])c1cccc(C2CC(c3ccccc3)=Nc3ccccc3S2)c1` (stereo not given): the growth was 91.8%. Take `CCOC(=O)/C=C/c1ccc(C(=O)OCC)[nH]1`: the growth was 42.4%. The same measure, in the same setting: in the case of `CS(CCCCN=C=S)=NC(=O)c1c(F)c(F)c(F)c(F)c1F` (stereo not given) it was 76.8%; in that of `COC1C/C(=N\O)C2OC(c3ccccc3)OCC2O1` (stereo not given), 109%; in that of `Cc1cc(Nc2nc(N3CCN(C)CC3)nc3ccccc23)n[nH]1`, 35.6%.

For `O=C1Nc2ccccc2/C1=C/C(=N/c1nnc(-c2ccccc2)s1)c1ccccc1`, the growth is 19.7%. For `COc1ccc(N(Cc2cc(OC)c(OC)c(OC)c2)C2OC(=O)c3ccccc32)cc1` (stereo not given), the growth is 36.3%. The same measure, in the same setting: in the case of `Cc1csc2ccc(Cl)cc12` it was 104%. On the same count and under the same terms, the value for `O=C1Nc2ccccc2/C1=C/C(=N/c1nnc(-c2ccc(Cl)cc2)s1)c1ccccc1` was 21%; that for `CC(=O)OCC1OC(OC2=C(CC=C(Cl)Cl)C(=O)c3ccccc3C2=O)C(OC(C)=O)C(OC(C)=O)C1OC(C)=O` (stereo not given) was 83.4%; that for `O=C(/C=C/c1ccc(B(O)O)cc1)/C=C/c1ccc(B(O)O)cc1` was -73.3% (active). Consider `Cc1cc2cc3cc(C)c(N(C)C)cc3[n+](C)c2cc1N(C)C`, for which the growth was -3.39% (active).

Another assay concerns OVCAR-3 ovarian. Described as above. The following applies: 10 µM unless noted.
In the case of `O=C(O)C(O)C(O)C(=O)O.[NH-]C1CCCCC1[NH-].[Pt+2]` (stereo not given), the growth is 107%. As for `Cc1ccc(Nc2c(C(N)=O)cnc3ccc(-c4csc(N)n4)cc23)cc1`, the growth was 108%.

For `Cl/C(=N\Nc1ccccc1)c1ccccc1`, the growth is 91.4%. Consider `COc1cc(-c2c3sc(=O)[nH]c3nc3c2c(=O)[nH]n3C(C)C)cc2c1OCO2`, for which the growth was 114%. Regarding `CC(C)(C)n1cc(-c2ccnc(NCCNS(=O)(=O)c3ccccc3)c2)c(-c2cccc(O)c2)n1`, the growth was 74.4%. Consider `CC/C(Cc1ccccc1)=C(/c1ccc(O)cc1)c1ccc(OCCN2CCCC2)cc1`, for which the growth was -79.6% (active). On to `O=C(NC(Cc1ccccc1)C(=O)CCl)OCc1ccccc1` (stereo not given), for which the growth was 76%. For `CCCCCC(=O)N(CCCC)CCCC`, the growth was 120%. Turning to `COc1cccc(/C=C2/C(=O)N(Cc3ccco3)SC2=S)c1OC`, the growth was 110%. On to `COc1ccc(-c2cc(/C=C3\C(=O)Nc4ccc(Cl)cc43)[nH]n2)cc1`, for which the growth was 31.6%. Still for that read-out and setting: in the case of `CCOC(=O)C(C#N)C1CCCCC1` (stereo not given) it was 96.9%; in that of `CC(C)[C@H]1COC(=O)N1[C@@H]1C(=O)N([C@@H](CCC(=O)N2CCN(C3CCCC3)CC2)C(=O)N[C@@H]2CCCc3ccccc32)[C@@H]1/C=C/c1cccc(Br)c1`, 45.1%; in that of `Nc1ccc(N2CCOCC2)cc1`, 99.7%.

As for `COc1cccc(/C=C\C(=O)c2ccccc2)c1`, the growth was -4.31% (active). For the compound `NS(=O)(=O)c1ccc(-n2ncc3c(=O)[nH]c(CN4CCN(c5cc6c(cc5F)c(=O)c(C(=O)O)cn6C5CC5)CC4)nc32)cc1`, the growth was 107%.

Turning to `COc1cc(C2CC(=O)Nc3c2c(C)nn3-c2nc3ccccc3[nH]2)cc(OC)c1OC` (stereo not given), the growth was 115%.

On to `CN1CCCCC1CCN1c2ccccc2Sc2ccc(Br)cc21` (stereo not given), for which the growth was 77.9%. The same measure, in the same setting: in the case of `Cc1ccc(C2CC3c4ccccc4C2C2CCCCN32)cc1` (stereo not given) it was 67.7%; in that of `N=S(=O)(NC(=O)c1ccc(Cl)cc1Cl)c1ccc(Br)s1` (stereo not given), 105%. In the case of `COc1ccc(CN(c2ccc(C)cc2)C2OC(=O)c3ccccc32)cc1OC` (stereo not given), the growth is 113%. Take `c1c2c(cc3c1OCO3)Cc1cc3c(cc1Cc1cc4c(cc1C2)OCO4)OCO3`: the growth is 123%. Consider `CCCCCCCCCCCCS(=O)CC(C)O` (stereo not given), for which the growth was 120%. Turning to `CC1(C)CC(C(=O)OCCCCCCCCCCC[P+](c2ccccc2)(c2ccccc2)c2ccccc2)C(C)(C)N1O` (stereo not given), the growth is -95.9% (active). With `COc1ccc(/C(=C/c2ccc3ccccc3c2)c2nn[nH]n2)cc1OC`, the growth was -17.3% (active). On the same count and under the same terms, in the case of `Cc1cccc(NC(=O)c2sc3nc4c(cc3c2N)C(=O)CCC4)c1` it was 7.66% (active); in that of `O=[N+]([O-])c1cccc(C2CC(c3ccccc3)=Nc3ccccc3S2)c1` (stereo not given), 88%.

As for `CCOC(=O)/C=C/c1ccc(C(=O)OCC)[nH]1`, the growth was 22.6%. Consider `CS(CCCCN=C=S)=NC(=O)c1c(F)c(F)c(F)c(F)c1F` (stereo not given), for which the growth was 57.3%. Take `COC1C/C(=N\O)C2OC(c3ccccc3)OCC2O1` (stereo not given): the growth is 110%.

Regarding `Cc1cc(Nc2nc(N3CCN(C)CC3)nc3ccccc23)n[nH]1`, the growth is 75.8%. As to `O=C1Nc2ccccc2/C1=C/C(=N/c1nnc(-c2ccccc2)s1)c1ccccc1`, the growth is -20.2% (active). `COc1ccc(N(Cc2cc(OC)c(OC)c(OC)c2)C2OC(=O)c3ccccc32)cc1` (stereo not given): the growth is -18.4% (active). For the compound `Cc1csc2ccc(Cl)cc12`, the growth is 111%.

`O=C1Nc2ccccc2/C1=C/C(=N/c1nnc(-c2ccc(Cl)cc2)s1)c1ccccc1`: the growth is -70.1% (active). In the case of `CC(=O)OCC1OC(OC2=C(CC=C(Cl)Cl)C(=O)c3ccccc3C2=O)C(OC(C)=O)C(OC(C)=O)C1OC(C)=O` (stereo not given), the growth was 46.4%. On to `O=C(/C=C/c1ccc(B(O)O)cc1)/C=C/c1ccc(B(O)O)cc1`, for which the growth is 27.8%.

Turning to `Cc1cc2cc3cc(C)c(N(C)C)cc3[n+](C)c2cc1N(C)C`, the growth is -7.45% (active).
